Most compounds without a hit are left out; they make up all but 10% or so of the library.
JMJD2A Tudor: blocks the human JMJD2A Tudor domain. O75164. AlphaScreen JMJD2A-Tudor / H3K4me3 peptide binding. hit rate 4.4% among 390,000. AID 504339. Potency, µM (highest dose often 114 µM), actives largely listed as inhibitors; further: nearly all actives have a fitted effect of over 50% in size
BAZ2B block: inhibitors of human BAZ2B bromodomain; Potency, µM (highest dose often 114 µM), most hits filed as inhibitors; hit rate 4.4% among 360,000; AID 504333; Q9UIF8; AlphaScreen BAZ2B-H3K14Ac peptide displacement; further: nearly all actives have a fitted effect of over 60% in size
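BAZ2B (50 nM) with biotin-H3(5-23)K14Ac peptide (50 nM) in PBS pH 7.4, 0.01% Tween-20, preformed 30 min, then compound 30 min at room temperature; top concentration 110uM. AlphaScreen streptavidin donor/nickel chelate acceptor beads (10 ug/mL final), 20 min dark, signal read.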
G9a inh: G9a (human) methyltransferase inhibition; hit rate 8.8% among 350,000; G9a H3K9 monomethylation, AlphaScreen, 2 h; Q96KQ7; AID 504332; Potency, µM (top dose mostly 102 µM), actives largely listed as inhibitors; further: nearly all actives have a fitted effect of over 75% in size
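Quantitative HTS format: methyltransferase activity on a biotin-tagged H3K9 peptide is measured by AlphaScreen, using a rabbit anti-monomethyl-H3K9 antibody with streptavidin donor and anti-IgG acceptor beads. Final levels are 20 nM enzyme, 500 nM peptide, 20 uM SAM; 2 h RT.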
HP1b binding inh: blocks HP1-beta chromodomain binding to methylated histone tails. P83916. AlphaScreen HP1-beta / biotin-H3K9me3 peptide binding. Potency, µM (doses to about 114 µM), usual class: inhibitors. hit rate 0.56% among 390,000; further: nearly all actives have a fitted effect of over 70% in size
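HP1-beta protein (50 nM final) preincubated 30 min at room temperature with biotinylated H3(1-18)K9me3 peptide (50 nM) in PBS pH 7.4, 0.01% Tween-20, then compound added for 30 min. AlphaScreen streptavidin donor/nickel chelate acceptor beads (10 ug/mL final), 30 min dark, luminescence read.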
GLS inhibitor: inhibitors of human glutaminase (GLS). O94925. GLS enzymatic activity, qHTS titration. Potency, µM (top dose mostly 45.5 µM), most hits filed as inhibitors. hit rate 0.21% among 410,000
Target sequence (O94925 whole entry, looked up): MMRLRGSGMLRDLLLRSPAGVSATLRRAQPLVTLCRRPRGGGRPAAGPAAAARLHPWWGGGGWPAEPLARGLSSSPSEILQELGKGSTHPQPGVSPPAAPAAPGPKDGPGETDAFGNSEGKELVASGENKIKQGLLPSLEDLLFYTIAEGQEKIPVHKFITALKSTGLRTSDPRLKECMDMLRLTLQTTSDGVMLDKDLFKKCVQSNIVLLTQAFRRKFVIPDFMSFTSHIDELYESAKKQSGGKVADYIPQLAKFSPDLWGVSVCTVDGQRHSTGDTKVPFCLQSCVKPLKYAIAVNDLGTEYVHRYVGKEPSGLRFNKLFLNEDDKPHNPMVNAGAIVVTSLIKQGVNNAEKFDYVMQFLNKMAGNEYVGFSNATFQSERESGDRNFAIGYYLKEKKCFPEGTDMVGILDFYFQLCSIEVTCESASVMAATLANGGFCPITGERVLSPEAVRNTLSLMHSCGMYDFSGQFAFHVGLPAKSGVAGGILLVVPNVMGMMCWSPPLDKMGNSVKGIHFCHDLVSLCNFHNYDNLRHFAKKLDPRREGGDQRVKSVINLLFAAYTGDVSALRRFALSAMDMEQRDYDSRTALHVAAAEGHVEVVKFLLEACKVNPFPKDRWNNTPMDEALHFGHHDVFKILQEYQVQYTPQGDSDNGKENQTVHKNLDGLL
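Enzyme dispensed in phosphate buffer (45 mM, pH 8.2, 0.02% Tween-20), compounds pinned in, then 1 mM L-glutamine solution and the glutamate oxidase–HRP–Amplex Red mix added; fluorescence read immediately and again after 30 min at room temperature.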
A number is an active result; . = inactive; ? = inconclusive; / = not tested or not shown; [ ] = another dose, or the depositor's remark. The call rests on the fitted dose curve; in most records, active means well fitted curve in the direction sought with a large enough effect; inconclusive means small, poorly fitted or top-dose-only effect, or another doubt; inactive means no such curve, though single readings can be large; an effect the other way counts as inactive or inconclusive.

SMILES	JMJD2A Tudor	BAZ2B block	G9a inh	HP1b binding inh	GLS inhibitor
COc1ccc(CCNC(=O)C2CC(=O)N(c3ccccc3)C2)cc1OC (stereo not given)	.	.	?	.	.
OCCn1c(-c2ccc3c(c2)OCO3)csc1=Nc1ccccc1	39.8µM	39.8µM	.[12.7 µM]	?	.
CCc1cccc(NC(=O)CCS(=O)(=O)c2ccc(Br)cc2)c1	11µM	32µM	28µM	8.9µM	.
CCN(CC)Cc1cc2ccccc2c2c1COC2	.	.	.	.	.
CN(c1ccccc1)S(=O)(=O)c1ccc(NC(=S)Nc2ccccc2)cc1	.	.	.[0.501 µM]	.	.
Oc1ccc2ccccc2c1N=Nc1ccc(F)cc1	2.24µM	2.24µM	2µM	5.62µM	.
Cc1ccc(/C=N/Nc2nncc(-c3ccccc3)n2)o1	.	.	.	.	.
COc1ccc(-c2csc(-c3[nH]cnc3N)n2)cc1	.	.	?	.	.
CC1CCN(CCOCCOc2ccccc2Br)CC1	2.5µM	56µM	?	?	.
O=C(CC1OC(=O)c2ccccc21)Nc1ccccc1N1CCOCC1 (stereo not given)	.	.	.	.	.
N#CC(=C(\N)Sc1ccccc1N)/C(C#N)=C(/N)Sc1ccccc1N	/	/	32µM	/	/
COc1cc(CN2CCN(c3ccccc3C)CC2)cc([N+](=O)[O-])c1O	4µM	?	79µM	?	.
COc1cc(/C=C/C(=O)c2ccc(C)c([N+](=O)[O-])c2)cc(OC)c1O	.	.	45µM	.	.
O=C(c1ccc(Cl)c(S(=O)(=O)N2CCCC2)c1)N1CCN(c2ccc(F)cc2)CC1	?	56.2µM	44.7µM	.	.
O=C(CC1SC(=O)N(c2ccccc2)C1=O)Nc1ccc(Cl)cc1 (stereo not given)	.	.	45µM	.	11µM
O=C(O)Cc1ccc(C(=O)c2cccs2)s1	.	/	?	.	.
CCn1c(=O)c(CCC(=O)N2CCOCC2)c(C)c2c(C)nn(-c3ccccc3)c21	.	.	.	.	.
O=C(NCCc1ccccc1)C(=O)NCC(c1cccnc1)N1CCN(c2ccccc2F)CC1 (stereo not given)	.	.	.	.	.
Cc1ccc(C(=O)N[C@H](C(=O)Nc2ccc(F)cc2)C(C)C)cc1	.	.	.	.	.
COC(=O)c1ccc(OCC2c3cc(OC)c(OC)cc3CCN2C(=O)c2ccc(OC)cc2)cc1 (stereo not given)	.	?	.	.	.
COc1ccccc1N1CCN(C(=O)C2CCN(C(=O)c3ccccc3Cl)CC2)CC1	.	.	/	.	.
Cc1nnc(SCc2cc(=O)c3ccccc3[nH]2)s1	.	.	.	.	.
COCc1nnc(NC(=O)CS(=O)(=O)c2ccc(C)cc2)s1	?	.	50.1µM	.	.
CCCc1c(O)nc(SCCN(CC)CC)n(C(=O)c2ccccc2)c1=O	.	.	79.4µM	.	.
CCOc1ccccc1CNC(=O)Cn1ncn2nc(-c3cccs3)cc2c1=O	.	.	?	.	.
SMILES	JMJD2A Tudor	BAZ2B block	G9a inh	HP1b binding inh	GLS inhibitor
Cc1c(C(=O)Nc2ccc(Cl)cc2)c2ccccn2c1C(=O)c1ccccc1	.	.	.	.	.
COc1cc(/C=N\N=C2/SC(CC(=O)O)C(=O)N2c2ccc(O)cc2)ccc1O (stereo not given)	.	.	.	.	.
CCC(=O)Nc1ccc(NC(=O)CSc2nnnn2CC)cc1C	.	.	.	.	.
Cc1ccc(N=Cc2sc(O)c3ccccc23)c(C)c1	.	.	8.9µM	.	.
Cc1ccc(C(=O)NC(=S)NNC(=O)COc2ccc([N+](=O)[O-])cc2)cc1	25.1µM	.	3.55µM	.	.
Oc1c(C(Nc2cccc(C(F)(F)F)c2)c2ccncc2)ccc2cccnc12 (stereo not given)	32µM	20µM	28µM	.	.
Cc1ccc(S(=O)(=O)N(C)C)cc1NC(=O)C1CCCCN1S(=O)(=O)c1ccccc1 (stereo not given)	.	.	.[12.7 µM]	.	.
COc1ccc(C(=O)/C=C/c2ccc(N(C)C)cc2)c(OC)c1	.	.	.	.	.
COc1ccc(S(=O)(=O)N2CCOCC2)cc1NC(=O)Cc1coc2cc(C)c(C)cc12	.	.	50µM	.	.
O=C1c2ccccc2NC(c2cccs2)N1O (stereo not given)	?	.	31.6µM	.	.
CC(C)c1ccccc1NC(=O)CNCCOc1ccccc1F	28µM	50µM	.	?	.
CCOC(=O)C(N)CSC1CC(=O)N(c2ccc(C(=O)OC)cc2)C1=O (stereo not given)	?	.	8.91µM	.	.
CCOc1ccc(C2N(c3ccc(F)cc3)C(=O)C3CCCN32)cc1 (stereo not given)	.	.	.	.	.
CCc1cc(C(=O)NNC(=S)Nc2cccc(C)c2)cs1	.	.	10µM	.	.
O=C(COC(=O)C1CC2C=CC1C2)NCc1ccco1 (stereo not given)	39.8µM	28.2µM	?	79.4µM	?
CCCNC(=O)c1onc(CSc2ccc(F)cc2)c1C(=O)NCCC	.	.	.[12.7 µM]	.	.
CCOc1ccc(-n2c(Cc3cc(=O)[nH]c(=O)[nH]3)nnc2SCC(=O)OC)cc1	.	.	?	.	.
COc1cc(NC(=O)Cn2nc(-c3ccc(F)cc3)ccc2=O)ccc1-n1cnnn1	.	/	.	.	.
COc1ccccc1CNc1nc(=S)[nH]c2cc(OC)c(OC)cc12	.	.	79µM	.	.
O=C(c1ccc2c(c1)OCO2)[C@@H]1[C@@H]2C(=O)N(C3CCCCC3)C(=O)[C@@H]2C2c3ccccc3C=CN21 (stereo not given in full)	.	.	32µM	.	.
Cc1cccc(Cl)c1OCCCN1CCOCC1	1.6µM	?	10µM	?	.
N#Cc1c2c(c(-c3ccccc3Cl)[nH]c1=S)CCCC2	.	.	.[12.7 µM]	.	?
Cc1ccc2oc(=O)cc(CN3CCN(Cc4ccccc4)CC3)c2c1	.	.	50µM	.	.
COc1ccc(NC(=O)CSc2nnc(Cc3cccs3)n2-c2ccc(C)cc2)cc1	?	.	35µM	.	.
CC(C)C(=O)Nc1ccc(NC(=O)c2ccccn2)cn1	?	.	25µM	.	.
SMILES	JMJD2A Tudor	BAZ2B block	G9a inh	HP1b binding inh	GLS inhibitor
COc1cc(/C=N/NC(=S)Nc2cccnc2)cc(OC)c1OC	.	.	.[12.7 µM]	.	.
CCOC(=O)C1=C(N)Oc2cc(O)ccc2C1c1ccccc1 (stereo not given)	.	.	.[0.501 µM]	.	.
CCCCOC(=O)C(C)Nc1n[nH]c(=S)[nH]c1=O (stereo not given)	11µM	?	?	.	.
CC(=O)Oc1ccc(N2C(=O)C3C(C2=O)C(C(=O)c2ccc(Cl)cc2)N2CCCC32)cc1 (stereo not given)	44.7µM	.	.[12.7 µM]	?	.
O=C(CSc1nnc(NC(=O)C2CCC2)s1)Nc1ccccc1Br	.	.	.	.	.
Cc1ccc(NC(=O)c2ccccc2F)cc1S(=O)(=O)N1CCCCCC1	.	.	.	.	.
CC(C)=CCc1cc([C@@H]2COc3c(ccc4c3C=CC(C)(C)O4)C2)c(O)cc1O	?	/	/	.	.
O=C(c1ccccc1)c1cccc(NC(=O)c2ccc(Br)o2)c1	.	.	45µM	.	.
O=C(COC(=O)/C=C/c1cccc([N+](=O)[O-])c1)NCC1CCCO1 (stereo not given)	.	/	.	.	.
O=C1CC(c2ccc(Cl)cc2)CC(=O)C1CS(=O)(=O)c1ccccc1 (stereo not given)	.[11.4 µM]	79.4µM	3.98µM	.	?
O=C(CSc1ccc(Br)c2cccc(Cl)c12)Nc1ccc(S(=O)(=O)Nc2nccs2)cc1	?	.	31.6µM	.	.
CC(C)(C)n1nnnc1C(c1cccc(C#N)c1)N1CCN2CCCC2C1 (stereo not given)	.	.	.[12.7 µM]	.	.
Cc1ccc(S(=O)(=O)Nc2cc(C(=O)O)ccc2N2CCCCC2)cc1	.	.	.[12.7 µM]	.	.

From PubChem BioAssay
